# Bioassay records: PubChem, several laboratories
# TcdB GH inh: inhibitors of Clostridioides difficile toxin B glycohydrolase | TcdB glycohydrolase enzymatic assay, plate reader | inhibition, % at 9.99 µM | actives 0.24% (n = 350,000) | P18177 | AID 652162; in the data active = inhibition above about 10%
# FadD28 binding: M. tuberculosis FadD28 bisubstrate binding inhibition. FadD28 bisubstrate probe binding, fluorescence polarization. inhibition, % at 12.5 µM. actives 0.22% (n = 360,000); in the data active = inhibition above about 8.5%, passing the limit was not always enough
# Rv3671c protease: Rv3671c (M. tuberculosis) protease inhibition; actives 0.048% (n = 320,000); inhibition, % at 5.96 µM; in the data active = inhibition above about 38%;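 also: extracellular domain of Rv3671c used as enzyme; 0% = enzyme with DMSO and 100% = no enzyme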
# UGM FP inh: Mtb UDP-galactopyranose mutase inhibition | P9WIQ1 | purified UGM, fluorescence polarization probe displacement | inhibition, % at 10 µM | actives 0.06% (n = 320,000) | AID 504406; in the data active = inhibition above about 10%, passing the limit was not always enough
# RecA intein inh: Mtb RecA intein splicing inhibition. AID 2221. cell-free RecA intein splicing, fluorescence. inhibition, % (no concentration beside the values). P9WHJ3. actives 0.75% (n = 290,000); in the data active = inhibition above about 30%;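 also: 0% = vehicle wells and 100% = reference inhibitor control wells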
# BioA inh: BioA (M. tuberculosis) enzyme inhibition; actives 0.096% (n = 360,000); inhibition, % at 9.99 µM; purified M. tuberculosis BioA enzyme, plate reader; in the data active = inhibition above about 40%
# * hit, by the source's call; / = no result given. A selection: hits, their analogues and other compounds. The true share with any hit is near 0.97%.
SMILES,TcdB GH inh,FadD28 binding,Rv3671c protease,UGM FP inh,RecA intein inh,BioA inh
Cc1ccc(S(=O)(=O)Oc2ccc(/C=N/NC(=O)c3nn(C)cc3[N+](=O)[O-])cc2)cc1,14*,-7,0,2,-3,/
CC(C)c1ccc(NC(=O)C(=O)C2C(=O)Nc3ccccc32)cc1 (stereo unspecified),0,15*,4,0,-1,/
O=[N+]([O-])c1ccc(CNc2ccc(Cl)cc2)s1,0,10*,-10,0,5,5
S=c1[nH]c(-c2ccccc2)cs1,17*,0,-1,2,/,/
C/C(CC(=O)Nc1cccc(Cl)c1Cl)=N\NC(=O)c1ccccc1C,1,1,-24,3,-3,/
O=C(Nc1cc(-c2ccccc2)[nH]n1)c1ccccc1F,3,-1,-8,4,2,-1
CN(C)c1ccc(NC(=O)C(=O)C2C(=O)Nc3ccccc32)cc1 (stereo unspecified),-1,1,-4,2,-5,-1
CCCCn1c(=O)[nH]c2nc3cc(N)ccc3nc2c1=O,-5,3,9,33*,/,-22
O=C(O)c1cc(NS(=O)(=O)c2ccc(NC3CCCCC3)c([N+](=O)[O-])c2)cc(C(=O)O)c1,13*,-1,1,0,0,/
CCN1CCN(CC(=O)c2c(C)n(Cc3ccccc3)c3ccc(OC)cc23)CC1,/,-3,-1,-1,4,26
Cc1cc(N/N=C/c2ccc(O)cc2)c2cccc(C)c2n1,11*,-5,5,-2,-16,-1
Cc1ccc(Cl)c2c(N=Nc3ccccc3)c(O)[nH]c12,1,-2,/,11*,-3,-1
Cc1c(C(c2cccc([N+](=O)[O-])c2O)c2c(C)n(C)n(-c3ccccc3)c2=O)c(=O)n(-c2ccccc2)n1C,/,2,0,1,-4,1
O=C(C1=C(c2ccccc2)C(=O)c2ccccc2C1=O)c1ccccc1,1,-1,/,/,36*,/
C[C@H](O)C#Cc1cnc2c(c1)C(=O)N([C@H](C)CO)C[C@H](C)[C@@H](CN(C)CC1CCCCC1)O2,0,/,/,/,/,-1
COc1cccc(C(=O)OCC(=O)NC(=O)NC2CCCC2)c1O,-1,12*,8,0,1,/
O=C(O)c1ccccc1C(=O)c1ccc2c(c1)N(Cc1cccc(F)c1)C(=O)CO2,21*,1,0,1,3,/
CS(=O)(=O)N(CC(=O)Nc1ccc(S(=O)(=O)N2CCOCC2)cc1)c1ccccc1Br,32*,-2,-3,0,0,0
COc1ccc(CN(C)C[C@H]2Oc3ccc(NS(=O)(=O)c4c(C)noc4C)cc3C(=O)N([C@H](C)CO)C[C@H]2C)cc1,1,/,/,/,/,1
CCC(=O)Nc1ccc2c(c1)C(=O)N(C)C[C@H](OC)[C@H](C)CN(CCc1ccccc1)[C@@H](C)CO2,0,/,/,/,/,1
COc1cc(/C(C)=N/NC(=O)CSc2nnc(C)s2)ccc1O,11*,-1,4,0,-2,2
Cc1ccc(S(=O)c2snnc2C)cc1 (stereo unspecified),2,1,-2,1,2,-1
O=C1C=CC(=O)c2c(O)c(CO)c(CO)c(O)c21,-3,18*,/,/,/,/
C[C@@H]1CN([C@@H](C)CO)S(=O)(=O)c2ccc(-c3cccc(C(=O)N(C)C)c3)cc2O[C@H]1CN(C)C(=O)Cc1ccccn1,0,/,/,/,/,0
CN(C)S(=O)(=O)c1ccc(NC(=O)c2cc3ccccc3o2)cc1,/,-6,-9,-3,5,44*
SMILES,TcdB GH inh,FadD28 binding,Rv3671c protease,UGM FP inh,RecA intein inh,BioA inh
Cc1noc(C)c1S(=O)(=O)N(C)C[C@@H]1OCCCC[C@@H](C)Oc2ccc(NS(=O)(=O)c3ccc(F)cc3)cc2C(=O)N([C@@H](C)CO)C[C@H]1C,/,/,/,/,/,0
CCCN(C)C[C@@H]1OCCCC[C@H](C)Oc2ccc(NC(=O)Nc3ccc(C(F)(F)F)cc3)cc2C(=O)N([C@@H](C)CO)C[C@@H]1C,-1,/,/,/,/,3
CCn1c(C)cc(/C=C2\NC(=O)N(CC(=O)Nc3ccc(F)cc3)C2=O)c1C,1,1,10,5,-1,/
Cc1ccc(S(=O)(=O)N2CCC(C(=O)OCC(=O)NCCc3ccccc3)CC2)cc1C,16*,-1,1,2,2,/
Nc1ccc(C(=O)N/N=C/c2cn(Cc3ccc(F)cc3)c3ccccc23)cc1,-2,6,/,-5,3,0
C=COC(=O)CSc1snc(SCC(=O)OC)c1C#N,/,-9,-4,1,33*,4
C=CCn1c(SCC(=O)N2CC(=O)Nc3ccccc32)nc2scc(-c3ccccc3)c2c1=O,16*,-4,-9,0,4,0
CCN(C(=O)COC(=O)c1ccc(O)cc1O)c1c(N)n(Cc2ccccc2)c(=O)[nH]c1=O,2,/,-7,10*,/,-1
Cc1ccc(-c2nnc(SCC(=O)N3CCCC3)o2)cc1,/,0,-6,0,2,/
C[C@@H]1CCCCO[C@H](CN(C)C(=O)Nc2ccc(F)cc2)[C@H](C)CN([C@@H](C)CO)C(=O)c2cc(NS(=O)(=O)c3ccccc3)ccc2O1,0,/,/,/,/,0
O=C(/C=C/c1ccccc1)c1ccccc1,-11,0,1,0,-1,2
OC[C@@H]1[C@H](c2ccc(C#Cc3ccccc3)cc2)[C@H]2CN(Cc3cncnc3)CCCCN12,1,/,/,/,/,0
CC1=NNC(=O)/C1=C\c1cn(-c2ccccc2)nc1-c1ccc(Cl)cc1,0,0,-3,-3,90*,-1
CN(C)C(=O)C[C@@H]1CC[C@@H]2[C@H](COC[C@H](O)CN2CC2CCCCC2)O1,-2,/,/,/,/,-1
Cc1cccc(NC(=O)Cn2c(=O)oc3cc(S(=O)(=O)N4CCCC4)ccc32)n1,0,14*,-6,6,-3,3
C[C@@H](NC(=O)C[C@@H]1C=C[C@H](NC(=O)Nc2ccc3c(c2)OCO3)[C@@H](CO)O1)c1ccccc1,-1,/,/,/,/,0
COc1cc(/C=C2\SC(=S)N(NC(=O)c3ccccc3O)C2=O)ccc1O,-4,11*,-114,-25,-6,8
Nn1c(SCc2ccccc2F)nnc1-c1ccccn1,14*,-1,-2,1,-6,0
O=C(C1CC1)N1CC(=O)N2[C@H](CO)[C@@H](c3ccc(C#Cc4cccc(F)c4)cc3)[C@H]2C1,1,/,/,/,/,/
COc1ccc(Cl)cc1C(=O)NN=C1CCCC1,-2,-3,1,1,-1,/
Nc1c(C(=O)Nc2nccs2)sc2nc(-c3cccs3)cc(C(F)(F)F)c12,/,-2,-9,1,-4,/
C[C@H]1CCCCO[C@@H](CN(C)Cc2ccccc2)[C@@H](C)CN([C@@H](C)CO)C(=O)c2cc(NC(=O)c3ccccc3)ccc2O1,/,/,/,/,/,1
Cc1nc([N+](=O)[O-])c(N2CCN(Cc3ccccc3)CC2)n1Cc1ccccc1,/,-1,-6,-1,4,12
O=C1OCC/C1=C\c1ccc(O)cc1,21*,-3,-4,0,-1,0
O=C(Cn1cc(COc2ccc(Cl)c(Cl)c2)nn1)NS(=O)(=O)c1ccccc1OC(F)(F)F,11*,-1,/,/,/,-1
